For assay [1], the system named is CLZ3 (HCA2 human fibroblast dual HR-NHEJ reporter). The assay is described as follows: NHEJ repair efficiency (GFP+ cells) relative to control (log10 fold); higher = more non-homologous end joining. The note with it: 5 µM; doxycycline 0.5 ug/mL.
For assay [2] the test system is unchanged. The experiment in a line: HR repair efficiency (tdTomato+ cells) relative to control (log10 fold); higher = more homologous recombination. The note with it: 5 µM; doxycycline 0.5 ug/mL.
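Wherever HR repair efficiency (tdTomato+ cells) relative to control is given: compound given one day before doxycycline, which switches on I-SceI endonuclease expression to create double-strand breaks within the integrated reporter.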
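Wherever NHEJ repair efficiency (GFP+ cells) relative to control is given: compound given one day ahead of doxycycline, which switches on I-SceI endonuclease to cut the chromosomally integrated reporter and create DSBs.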

As to `COc1cc(O)c(CC=C(C)C)c(O)c1C(=O)/C=C/c1ccc(O)cc1` [Xanthohumol], the “NHEJ repair efficiency (log10)” value in assay [1] is 0.0812. In assay [2], the “HR repair efficiency (log10)” value was found to be 0.0483.

On to `COc1cc(/C=C/C(=O)O)ccc1O` [Sodium Ferulate], for which, in assay [1], the “NHEJ repair efficiency (log10)” value is -0.0171. Further, in assay [2], the “HR repair efficiency (log10)” value was 0.0132.

For the compound `O=c1c(O[C@@H]2O[C@H](CO)[C@@H](O)[C@H](O)[C@H]2O)c(-c2ccc(O)cc2)oc2cc(O)cc(O)c12` [Astragalin], the “NHEJ repair efficiency (log10)” value in assay [1] is -0.0677. In addition, the “HR repair efficiency (log10)” value in assay [2] turned out to be 0.0112.

On to `O=C(/C=C/c1ccc(O)cc1)OC[C@H]1O[C@@H](Oc2c(-c3ccc(O)cc3)oc3cc(O)cc(O)c3c2=O)[C@H](O)[C@@H](O)[C@@H]1O` [Tiliroside], for which the “NHEJ repair efficiency (log10)” value in assay [1] was -0.00145. Besides, the “HR repair efficiency (log10)” value in assay [2] was -0.0226.

As to `O=Cc1ccc(O)c(O)c1` [Protocatechuic aldehyde], the “NHEJ repair efficiency (log10)” value in assay [1] is -0.212. Besides, the “HR repair efficiency (log10)” value in assay [2] was -0.256.

As for `COc1ccc(-c2coc3cc(O)ccc3c2=O)cc1` [Formononetin], the “NHEJ repair efficiency (log10)” value in assay [1] is -0.06. Further, the “HR repair efficiency (log10)” value in assay [2] came out at 0.128.

As to `O=C(OCC1=C[C@@H](O)[C@@H]2C=CO[C@@H](O[C@@H]3O[C@H](CO)[C@@H](O)[C@H](O)[C@H]3O)[C@H]12)c1ccc(O)cc1` [Agnuside], the “NHEJ repair efficiency (log10)” value in assay [1] was -0.062. The “HR repair efficiency (log10)” value in assay [2] stood at 0.106.

As for `C[C@@H]1CC[C@]2(C(=O)O)CC[C@]3(C)C(=CC[C@@H]4[C@@]5(C)CC[C@H](O)[C@@](C)(CO)[C@@H]5CC[C@]43C)[C@@H]2[C@]1(C)O` [Rotundic Acid], in assay [1], the “NHEJ repair efficiency (log10)” value is -0.0308. The “HR repair efficiency (log10)” value in assay [2] amounted to 0.0236.

For `O=C1O[C@H]2[C@@H]3OC(=O)c4cc(O)c(O)c(O)c4-c4c(O)c(O)c5oc(=O)c6c(c(O)c(O)c7oc(=O)c4c5c76)-c4c(cc(O)c(O)c4O)C(=O)OC[C@H]3OC(O)[C@@H]2OC(=O)c2cc(O)c(O)c(O)c2-c2c1cc(O)c(O)c2O` (mixture of isomers) [Punicalagin], in assay [1], the “NHEJ repair efficiency (log10)” value is -0.0664. Further, in assay [2], the “HR repair efficiency (log10)” value is -0.254.

The values above are taken from the supplement of paper PMC7380943.
